Screens (PubChem)
The list is not random: actives were taken first. Their share in the collection is about 6%.
D3 ag: qHTS of D3 Dopamine Receptor Agonist: qHTS; AID 652048, 2013; max activation, %; D3R DiscoveRx beta-arrestin cells, luminescence, 90 min; 410,000 tested, 0.58% active; in the data active = max activation above about 30%; note: 0% is about no effect
Target sequence (P35462 whole entry, looked up): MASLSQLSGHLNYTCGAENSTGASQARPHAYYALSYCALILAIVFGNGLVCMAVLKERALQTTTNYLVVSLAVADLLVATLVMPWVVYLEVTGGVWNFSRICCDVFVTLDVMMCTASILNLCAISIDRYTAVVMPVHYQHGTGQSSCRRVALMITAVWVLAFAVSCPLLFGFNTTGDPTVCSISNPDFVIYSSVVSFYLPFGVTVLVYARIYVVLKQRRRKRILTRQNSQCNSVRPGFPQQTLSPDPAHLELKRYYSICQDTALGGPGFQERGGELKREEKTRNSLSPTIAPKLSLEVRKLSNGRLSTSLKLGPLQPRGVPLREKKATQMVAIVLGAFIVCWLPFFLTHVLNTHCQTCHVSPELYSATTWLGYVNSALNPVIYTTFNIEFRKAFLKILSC
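Cells at 1500/well, incubated overnight, then treated with pinned compounds (dopamine as control) for 90 min at 37 degrees C. DiscoveRx reagent added for 30 - 60 minutes at room temperature; luminescence read.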
Chronic BCR inh: qHTS Assay to Find Inhibitors of Chronic Active B-Cell Receptor Signaling | ABC-DLBCL IkBa-CBG/CBR reporter, luminescence ratio, 4 h | Potency, µM (highest dose often 46.1 µM), without a hit: at the highest dose activity change, negative = inhibition, hits mostly inhibitors | 340,000 tested, 0.05% active | AID 493014, 2011; active = well fitted inhibition curve with a large enough effect in the signal ratio, with a control signal flat, not every such curve was filed as active; inconclusive = small, poorly fitted or top-dose-only effect, or effect the other way, or a change in a side signal; the % refers to the signal ratio;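 note: potency is the fitted concentration of half-maximal effect; plate controls were basal doxycycline-induced cells for no effect and cells given 10 µM MG132 for full effect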
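TMD8 ABC-DLBCL cells carrying doxycycline-inducible green luciferase fused to IkappaBalpha plus unfused red luciferase were exposed to compounds (up to 46 uM) for 4 hrs at 37C. Activity came from the overlap-corrected green/red luminescence ratio.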
DRD3 antagonist: qHTS of D3 Dopamine Receptor Antagonist: qHTS. D(3) dopamine receptor (Homo sapiens), P35462. D3R cells, DiscoveRx beta-arrestin luminescence, antagonist mode; active compounds read low. max response, negative = inhibition, %. 360,000 tested, 2.5% active. AID 652054, 2013; in the data active = max response below about -50%; inconclusive = no clear call, values can overlap the other calls; note: % is set by controls: 0 for no effect and ±100 for the full control effect
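Cells expressing the human receptor were seeded at 1500 cells/well, incubated overnight at 37 degrees C in 5% CO2, then exposed to library compounds with dopamine controls for 90 minutes at 37 degrees C before luminescent detection.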
D1 agonist: Allosteric Agonists of the Human D1 Dopamine Receptor: qHTS; activation, % at 2 µM; D(1A) dopamine receptor (Homo sapiens), P21728; HEK293 T-REx D1 cells, calcium flux, agonist mode; AID 504660, 2011; 360,000 tested, 1% active; in the data active = activation above about 30%; note: 0% is about no effect
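Inducible HEK293 T-REx D1 cells, force-coupled to calcium signalling, were plated at 4000 cells/well with tetracycline and held overnight at 30 C. After no-wash calcium dye loading, compound-evoked calcium rise over 180 s flagged agonists.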
D1 antag: Antagonist of Human D 1 Dopamine Receptor: qHTS | activity change, negative = inhibition, % at 10 µM | AID 504652, 2011 | D(1A) dopamine receptor (Homo sapiens), P21728 | 360,000 tested, 3.2% active | HEK293 TREx D1 cells, calcium flux, dopamine EC80; active compounds read low; in the data active = activity change below about -30%; note: % is set by controls: 0 for no effect and ±100 for the full control effect
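Kinetic fluorescence of a calcium dye serves as the read-out. D1-expressing Hek293 Trex cells, induced overnight at 30 C, are exposed to compound for 180 s before an EC80 dopamine addition, then read 180 s further.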
D1 potentiator: Potentiators of Human D1 Dopamine Receptor: qHTS; HEK293 TREx D1 cells, calcium flux, dopamine EC20 potentiation; 360,000 tested, 0.036% active; AID 504651, 2011; potentiation, % at 10 µM; in the data active = potentiation above about 30%; note: 0% is about no effect
* = called active by the depositor; ? = inconclusive; · = no result shown; ! = a repeat was not active.

SMILES | D3 ag | Chronic BCR inh | DRD3 antagonist | D1 agonist | D1 antag | D1 potentiator
CCOc1ccc(NC(=O)CCC(=O)NNS(=O)(=O)c2ccccc2[N+](=O)[O-])cc1 | -13.1 | -29.0% | -1.0 | 224.0* | 3.7 | -4.0
COc1cccc(-c2c(C(=O)N/N=C/c3ccsc3)nnn2-c2nonc2N)c1 | -5.3 | 2.9% | -14.8 | 162.5* | 29.1 | 14.7
COc1ccc(NC(=O)Cn2cc(C(=O)c3ccco3)c3ccccc32)cc1 | -3.8 | -0.4% | 1.4 | -0.2 | -86.8* | -4.9
O=C(CCS(=O)(=O)c1cc2c3c(c1)CCN3C(=O)CC2)NCc1ccc(F)cc1 | 2.1 | · | · | 1.4 | 2.5 | -0.7
OC(c1ccc2ccccc2c1)c1ncc(-c2cccc3ccccc23)[nH]1 (centres undefined) | -15.7 | · | ? | · | · | ·
O=C(CCc1ccccc1)NNC(=S)NC(=O)c1ccccc1 | -8.4 | 2.4% | 0.1 | 1.0 | -9.1 | -10.2
CN1CCN(C2=Cc3ccc(Cl)cc3Sc3ccc(F)cc32)CC1 | -16.1 | ? | -18.7 | 9.0 | -91.1* | -27.7
Cc1cc(=O)[nH]c2nnc(SCC(=O)Nc3ccc(OC(F)(F)F)cc3)n12 | 46.7* | ? | · | -2.4 | · | 1.4
CCCC(=O)Nc1sc(C(=O)OC)c(C)c1C(N)=O | -2.4 | 1.6% | -125.0* | 3.1 | -10.1 | -1.3
COC(=O)c1ccc(N2CCN(CCNC(=O)Nc3ccc(OC)cc3)CC2)cc1 | -1.5 | 2.5% | -24.6 | 1.4 | -4.2 | -3.5
CC(C)(C)c1cc(CCC(=O)NNC(=S)NC(=O)c2ccccc2)cc(C(C)(C)C)c1O | -20.3 | -1.7% | -78.5* | 132.5* | -66.3* | 18.1
Cc1ccc(CNC(=O)CCS(=O)(=O)c2cc3c(cc2C)NC(=O)CO3)cc1 | 0.2 | 4.7% | 9.5 | 1.7 | -31.8*! | -10.2
CC1(C(=O)NS(=O)(=O)c2cccc(Cl)c2)CCN1C(=O)Cc1ccc(Cl)cc1Cl (centres undefined) | -26.0 | · | -82.8* | · | · | ·
O=C(Nc1ccc(Cl)cn1)c1ccc(Oc2ccccc2)cc1 | -3.7 | ? | -8.8 | 11.7 | -11.3 | -0.9
COc1ccccc1N1CCN(Cc2cnc3ccc(Cl)cn23)CC1 | -5.3 | 0.4% | -90.6* | 10.1 | 7.2 | -3.3
CCCc1nc2ccccc2c(C(=O)OCC(=O)Nc2cccc(S(=O)(=O)N3CCOCC3)c2)c1CC | 1.2 | ? | 15.7 | 8.2 | -33.6* | -7.2
O=C(O)CC/C(=N\Nc1ccc(S(=O)(=O)N2CCCC2)cc1[N+](=O)[O-])c1cccs1 | -6.3 | ? | -27.5 | 0.4 | -9.0 | -1.1
CC1CCCN(CCCNC(=O)c2ccc3c(c2)N(Cc2ccc(Cl)cc2)C(=O)c2ccccc2S3(=O)=O)C1 (centres undefined) | -46.6 | · | · | 60.2* | -34.6* | -0.8
NC(=NCc1ccccc1)NN=Cc1ccnc2ccccc12 | -1.0 | · | 4.1 | · | · | ·
CCN(CC)C(=O)C1=C(C)N(Cc2ccccc2)C(=O)C(CC(=O)NCc2cccc3ccccc23)C1 (centres undefined) | -6.0 | · | -27.8 | · | · | ·
CCS(=O)(=O)N1CC(=O)N(c2ccc(Cl)cc2C)C(C)(C(=O)NC2CCCCC2)C1 (centres undefined) | 0.9 | · | · | 0.1 | 15.7 | 2.9
CC1=C(c2ccc(C)c(C)c2)S(=O)(=O)N(Cc2ccc(C(=O)Nc3cc(F)ccc3F)cc2)C1=O | 1.3 | · | · | 4.2 | 12.1 | -5.6
O=C(Cn1c(NCCO)nc2ccccc21)N1CCN(Cc2ccccc2)CC1 | 7.2 | ? | 4.3 | 1.4 | -41.4* | -0.8
COc1ccc(S(=O)(=O)NCc2cn3c(C)csc3n2)cc1F | 2.0 | 1.5% | 15.8 | 2.5 | -49.2* | -2.0
CCOC(=O)C1(Cc2ccc(Cl)cc2)CCN(C(=O)C2CCCO2)CC1 (centres undefined) | 6.5 | -11.4% | -14.3 | 0.7 | 7.1 | -3.7
O=S(=O)(NCCC1=CCCCC1)c1ccc(Br)cc1 | -1.8 | 6.5% | 0.9 | 1.7 | -30.1* | -10.8
O=C1C=C(c2ccc(F)cc2OCc2ccccc2)C[C@@H](c2ccc(F)cc2)C1 | 42.3* | 0.2% | -14.6 | 7.1 | · | -4.3
